TIM10 inh: growth inhibitors of TIM10 yeast strain; S. cerevisiae TIM10 strain growth, BacTiter-Glo luminescence, 24 h; inhibition, % at 10 µM; 330,000 compounds, 1.4% hits;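 active = inhibition of 40% or more at the single tested concentration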;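 note: wild-type TIM10 isogenic control strain grown at permissive 25 °C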
V-ATPase pH: yeast V-ATPase proton transport regulation by pHLuorin; S. cerevisiae, pHLuorin cytosolic pH fluorescence; response, % at 10 µM; 350,000 compounds, 0.37% hits; AID 504577; in the data active = response mostly above about 7.3%, no sharp cut-off; inactive = mostly below about 5.4%; note: actives read high
tim10-1 inh: growth inhibitors of tim10-1 mutant yeast; S. cerevisiae tim10-1 ts strain growth, BacTiter-Glo, 24 h; inhibition, % at 20 µM; 330,000 compounds, 2.2% hits; AID 463190;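 active = inhibition of at least 40%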;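 note: mutant grown at 25 °C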
NALP3 yeast inh: NALP3 inhibition in yeast; AID 2825; inhibition, % at 10 µM; Yeast reconstituted NLRP3/ASC/caspase-1, beta-gal luminescence, 24 h; 330,000 compounds, 0.39% hits;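 active = inhibition of 50% or more; inactive = inhibition below 50%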
tim23-1 inh: growth inhibitors of tim23-1 mutant yeast. S. cerevisiae tim23-1 growth, BacTiter-Glo luminescence, 24 h. inhibition, % at 20 µM. 330,000 compounds, 1.3% hits. AID 463212;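 active = growth inhibition of the mutant yeast at or above 50%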;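 note: temperature-sensitive mutant grown at 25 °C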
NALP1 inh: blocks the NALP1 inflammasome reconstituted in yeast | S. cerevisiae NALP1/ASC/caspase-1 growth, X-gal OD620, 72 h | inhibition, % at 10 µM | 280,000 compounds, 0.61% hits | AID 2071; in the data active = inhibition mostly above about 24%, no sharp cut-off; inactive = mostly below about 32%
tim23-1 conf: confirmation of tim23-1 mutant yeast growth inhibitors. AID 463218. S. cerevisiae tim23-1 growth, BacTiter-Glo luminescence, 24 h. inhibition, % at 20 µM. shares compounds with tim23-1 inh. 4,400 compounds, 83% hits;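 active = inhibition above about 39% in either of two replicate wells at 20 µM, limit read from the data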;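 note: temperature-sensitive tim23-1 mutant grown at 25 °C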
Hits are given with their value; n = inactive; x = not tested or not shown. Shown are actives, neighbours in structure and some others; about 4.2% of the full set was active somewhere.

SMILES | TIM10 inh | V-ATPase pH | tim10-1 inh | NALP3 yeast inh | tim23-1 inh | NALP1 inh | tim23-1 conf
Nc1nc(-c2ccccn2)nc(N)c1Cc1ccccc1F | n | n | n | n | n | n | x
O=C(Nc1cc(Cl)ccc1O)C1CC(c2ccccc2Cl)=NO1 (stereo not drawn) | n | n | n | n | 52 | n | 73
CC(=O)N(CN1C(=O)c2ccccc2C1=O)c1cccc(C)c1 | n | n | n | n | n | n | x
Cc1cc(S(=O)(=O)N2CCN(CC(=O)N(C)Cc3ccccc3)CC2)ccc1Br | n | n | n | n | n | x | x
Cc1cccc(OCc2nnc(SCC(=O)N3c4ccccc4CCc4ccccc43)o2)c1 | n | n | n | n | n | x | x
O=C(CCN1C(=O)C2C3C=CC(C4CC34)C2C1=O)Oc1ccccc1 (stereo not drawn) | n | n | n | n | n | n | x
N#CCc1c(C#N)c(N)nc(N2CCCC(CO)C2)c1C#N (stereo not drawn) | n | n | n | n | n | n | x
CN(C)S(=O)(=O)N1CCC(Oc2cccc(C(=O)NC3CCOC3)c2)CC1 (stereo not drawn) | n | n | n | n | n | n | x
CCCOc1ccc(C(=O)C(c2ccccc2)N2CCOCC2)cc1 (stereo not drawn) | n | n | n | n | n | n | x
CNC(=S)N1CCc2cc(OC)c(OC)cc2C1 | n | n | n | n | n | n | x
COC(=O)C(C)Oc1ccc2cc(-c3ccccc3)c(=O)oc2c1 (stereo not drawn) | n | n | n | n | n | n | x
O=[N+]([O-])c1cc(O)c2ncccc2c1 | n | x | n | n | 67 | n | 70
Cc1ccn2cc(-c3ccc(NC(=O)c4ccco4)cc3)nc2c1 | n | n | n | n | 56 | 46 | 48
Cc1cccc(C)c1Nc1nnc(SCC(=O)c2ccc(Br)s2)s1 | n | n | n | n | 52 | n | 61
O=C(Nc1ccccc1N1CCOCC1)C1CCCO1 (stereo not drawn) | n | n | n | n | n | x | x
COc1ccc(CC(=O)OCN2C(=O)c3ccccc3C2=O)cc1OC | n | n | n | n | n | n | x
COc1ccc(/C=N/NC(=O)c2cccc(NC(C)=O)c2)c(C(=O)O)c1OC | n | n | n | n | n | n | x
N#Cc1ccc(CSc2nc(N)cc(N)n2)cc1 | n | n | n | n | n | n | x
O=C(O)/C=C/C(=O)N(CC1CCCO1)C1CC(=O)N(c2c(Cl)cccc2Cl)C1=O (stereo not drawn) | n | n | n | n | n | n | x
COc1ccc(S(=O)(=O)N2CCN(Cc3cccc(OC)c3)CC2)cc1 | n | n | n | n | 55 | n | 43
CC1CC(NC(=O)c2c(O)nc3sccn3c2=O)CC(C)(C)C1 (stereo not drawn) | n | n | n | n | 64 | x | n
COc1cc2c(c(OC)c1OC)C(c1ccccc1C)CC(=O)O2 (stereo not drawn) | n | n | n | x | 55 | x | n
C/C(=N\NC(=O)CSc1ncccn1)c1ccc2c(c1)OCCO2 | n | n | n | n | 53 | n | n
C[C@H]1[C@H](c2ccccc2)C[C@@H](C(=O)O)C1(C)C | n | n | n | n | n | x | x
Oc1ccc(N=Nc2ccccc2)cc1 | n | n | n | n | 55 | n | 47
SMILES | TIM10 inh | V-ATPase pH | tim10-1 inh | NALP3 yeast inh | tim23-1 inh | NALP1 inh | tim23-1 conf
CC(=O)Cc1nsc(NC(=O)c2ccc(-c3cc(Cl)ccc3Cl)o2)n1 | n | n | n | n | n | n | x
COc1cccc(/C=N/NC(=O)c2cc(C34CC5CC(CC(C5)C3)C4)[nH]n2)c1 | n | n | n | n | 66 | x | 41
COc1ccc(CCNC(=S)Nc2ccc(C(C)C)cc2)cc1 | n | n | n | n | 51 | x | n
Cc1cccc(-c2cc3nc4c(c(N5CCOCC5)n3n2)CCCC4)c1 | n | n | n | n | 58 | n | 47
Clc1cccc(-c2nc(-c3ccc(-c4nn[nH]n4)cc3)no2)c1 | n | n | n | n | n | x | x
Fc1ccc(-n2cc(CNCCc3cccnc3)c(-c3ccccc3Cl)n2)cc1 | n | n | n | n | n | n | x
O=C(Nc1ccc(F)c([N+](=O)[O-])c1)c1cccs1 | n | n | n | n | 53 | n | 49
CC(O)c1cccc(N=Cc2ccc3ccccc3c2O)c1 (stereo not drawn) | n | n | n | n | 54 | n | 42
Cc1nn(C(=O)c2ccc([N+](=O)[O-])cc2)c(C)c1Br | n | n | n | n | n | n | x
Cc1cc(C)n(S(=O)(=O)c2ccc(F)cc2)n1 | n | n | n | n | n | n | x
S=C1SCN(Cc2ccccc2)CN1Cc1ccccc1 | n | n | n | n | n | n | x
O=C(Nc1ccc2oc(=O)ccc2c1)c1ccco1 | n | n | n | n | n | n | x
Cc1ccc(C)c(C(=O)COC(=O)c2n[nH]c3ccccc23)c1 | n | n | n | n | 58 | x | 49
O=c1c2cc(Br)ccc2nc(-c2ccccc2)n1O | n | n | n | n | 60 | n | 50
O=C1/C(=C/c2cccs2)N=C(c2cccs2)N1Nc1ccccc1 | n | n | n | n | 57 | n | 51
NC(=O)c1ccccc1NC(=O)CN1CCOCC1 | n | n | n | n | n | n | x
Cc1nc(NCCc2ccccc2)c2oc3ccccc3c2n1 | n | n | n | n | 61 | n | 41
COc1cc(NC(=S)Nc2ccccn2)cc(OC)c1 | n | n | n | n | 51 | n | n
COc1ccc(-c2csc(NC(=O)c3ccccc3Br)c2C(=O)O)cc1 | n | n | n | n | 64 | n | 73
CCOC(=O)c1cccnc1SCc1cc(=O)n2ccccc2n1 | n | n | n | n | 71 | n | 65
NNC(=O)c1cc(-c2cccs2)nc2ccccc12 | n | n | n | n | n | n | x
CCOC(=O)CNC(=O)CSc1nnc(NC(=O)c2ccccc2Cl)s1 | n | n | n | n | n | n | x
COc1ccc(NC(=O)/C(C#N)=C/c2cccnc2)c(OC)c1 | n | n | n | n | 50 | n | 44
O=C(Oc1ccc(O)cc1)C12CC3CC(CC(C3)C1)C2 | n | n | n | n | 63 | n | 66
Cc1cc(C)nc(CCNC(=O)CC2C(=O)NCCN2Cc2ccccc2)n1 (stereo not drawn) | n | n | n | n | n | n | x
SMILES | TIM10 inh | V-ATPase pH | tim10-1 inh | NALP3 yeast inh | tim23-1 inh | NALP1 inh | tim23-1 conf
CCS(=O)(=O)NCc1ccc2[nH]c3c(c2c1)CCCC3 | n | x | n | n | n | n | x
COc1ccc(C(C[N+](=O)[O-])c2c(C)cc3ccccn23)c(OC)c1 (stereo not drawn) | n | n | n | n | 82 | n | 75
CCCCCCNC(=O)CC(c1ccccc1)c1cc(Br)ccc1O (stereo not drawn) | n | n | n | n | n | n | x
COC(=O)C(Cc1csc2ccc(Cl)cc12)NC(=O)c1ccc(Cl)cc1 (stereo not drawn) | n | n | n | n | n | n | x
COc1ccc(N=CC2=C(Nc3ccc(OC)cc3)c3c(C)nn(-c4ccccn4)c3CC2)cc1 | n | x | n | n | 51 | x | 52
COc1ccc(COn2c(=O)c(C)[n+]([O-])c3ccccc32)cc1OC | n | n | n | n | 89 | n | n
